Sampled rows, rich in hits. Any-hit rate of the full collection: about 7.3%.
NPC1 promoter act – activates the NPC1 promoter | Huh7 NPC1 promoter luciferase reporter, 24 h | Potency, µM (doses to about 9.22 µM), without a hit: at the highest dose activation, usual class: activators | 2.4% of 320,000 active; further: % of control where 0% means no effect; nearly all actives have a fitted effect of over 60% in size
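Huh7 reporter cells (NPC1 promoter driving luciferase) are dosed with compound for 24 h at 37 °C, 5% CO2; luciferase detection reagent is then added and luminescence measured after 10 min at ambient temperature.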
SMN2 splice up – SMN2 splice variant enhancement. Potency, µM (titrated, usually from 46.1 µM), without a hit: at the highest dose activity change, positive = activation, hits mostly activators. AID 1458. HEK293 SMN2-luciferase splicing reporter, luminescence, 30-36 h. 2.8% of 210,000 active; further: % of control where 0% means no effect; nearly all actives have a fitted effect of over 55% in size
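HEK293 cells carry an SMN2 […]–luciferase reporter in which exon 7 inclusion puts luciferase in frame. Cells were plated 10-12 h before compound addition, then incubated 30-36 h at 37C. ONE-Glo luminescence was read; sodium butyrate at 4.5 mM final served as control.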
KinaseGlo FLuc – Kinase-Glo luciferase inhibition (counter-screen). Potency, µM (highest dose often 38.3 µM), for the others: at the highest dose activity change, negative = inhibition, hits mostly inhibitors. 0.28% of 200,000 active. Q27757. Kinase-Glo luciferase, ATP luminescence, 8 min; further: on the % scale 0 is the no-effect control and ±100 the full control effect; nearly all actives have a fitted effect of over 60% in size
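Light output from Kinase-Glo luciferase with luciferin and 10 uM ATP in 50 mM imidazole pH 7.2, KCl, MgCl2, Tween 20, BSA; compound pin-delivered, 8-min ambient incubation, then luminescence read.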
FLuc modulator – inhibits or activates purified firefly luciferase, miR-21 counter-screen; P08659; purified FLuc, Km substrates, luminescence inhibition; Potency, µM (series often up to 57.5 µM), for the others: at the top dose activity change, negative = inhibition, usual class: inhibitors; 6.9% of 360,000 active; AID 588342;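 further: plate controls were vehicle for no effect and reference inhibitor for full effect; nearly all actives have a fitted effect of over 55% in size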
Target sequence (P08659 whole entry, looked up): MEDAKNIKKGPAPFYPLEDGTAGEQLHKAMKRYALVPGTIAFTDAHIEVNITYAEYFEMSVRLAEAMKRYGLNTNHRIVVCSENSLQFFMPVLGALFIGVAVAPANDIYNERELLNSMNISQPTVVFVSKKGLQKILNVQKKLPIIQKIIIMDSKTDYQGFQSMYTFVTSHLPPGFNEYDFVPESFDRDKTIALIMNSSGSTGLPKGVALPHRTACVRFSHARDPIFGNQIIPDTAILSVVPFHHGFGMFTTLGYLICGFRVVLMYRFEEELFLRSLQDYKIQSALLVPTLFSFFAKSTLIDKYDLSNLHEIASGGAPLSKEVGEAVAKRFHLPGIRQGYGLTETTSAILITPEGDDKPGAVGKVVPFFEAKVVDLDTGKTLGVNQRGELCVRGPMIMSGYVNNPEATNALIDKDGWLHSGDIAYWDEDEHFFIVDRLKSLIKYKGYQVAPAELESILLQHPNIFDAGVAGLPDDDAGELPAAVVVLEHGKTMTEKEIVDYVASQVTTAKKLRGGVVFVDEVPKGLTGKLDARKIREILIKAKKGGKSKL
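Biochemical qHTS of compounds, final roughly 60 µM downward over six points, against 10 nM purified firefly luciferase using Km concentrations of substrates (10 uM D-luciferin, 10 uM ATP) in Tris acetate pH 7.5 buffer; luminescence output.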
ELG1 genotoxic – inducers of genotoxicity in HEK293T ELG1-luciferase cells; HEK293T ELG1-luciferase reporter, luminescence, 16 h; Potency, µM (titrated, usually from 46 µM), inactives show top-dose activity change, positive = activation, actives largely listed as activators; 1.3% of 330,000 active; further: % of control where 0% means no effect; nearly all actives have a fitted effect of over 60% in size
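HEK293T cells expressing luciferase-tagged ELG1 were exposed to compound or DMSO vehicle for 16 hr at 37 °C and 5% CO2. Luciferase activity was then measured with ONE-Glo after 30 min at room temperature.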
Rab9 prom act – activators of Rab9 promoter | AID 485297 | 2.8% of 320,000 active | Potency, µM (doses to about 9.22 µM), without a hit: at the highest dose activation, negative = inhibition, actives largely listed as activators | Huh7 Rab9 promoter-luciferase reporter, luminescence, 24 h; further: % of control where 0% means no effect; nearly all actives have a fitted effect of over 60% in size
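Huh7 cells stably carrying a Rab9 promoter-luciferase reporter, 1500 cells per well in OP-MEM I with 10% FBS, treated with compound 24 hours at 37C. Luciferase activity read by luminescence after 10 minutes with Amplite reagent.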
Active calls of the source: *; ? = inconclusive; . = no result shown; [ ] = another dose, or the depositor's remark. The call rests on the fitted dose curve; in most records, active means well fitted curve in the direction sought with a large enough effect; inconclusive means small, poorly fitted or top-dose-only effect, or another doubt; inactive means no such curve, though single readings can be large; an effect the other way counts as inactive or inconclusive. Potency means the concentration at half of the fitted maximal effect.

SMILES | NPC1 promoter act | SMN2 splice up | KinaseGlo FLuc | FLuc modulator | ELG1 genotoxic | Rab9 prom act
COc1ccc2oc(C(=O)N3CCCc4ccccc43)c(C)c2c1 | ? | . | . | 19µM* | 16% | ?
CC1=C(C(=O)Nc2cccc(C(F)(F)F)c2)C(c2ccccc2)n2ncnc2N1 (configuration not stated) | . | . | . | 4% | . | .
COc1ccccc1N1CCN(/N=C\c2cccnc2)CC1 | -3% | . | . | -18% | 5% | 4%
Cc1ccc(-n2nc(C(=O)Nc3cccc(C#N)c3)c3c4ccccc4n(C)c3c2=O)cc1 | . | 16% | . | 2% | . | .
CC(C)C(=O)Nc1cccc(C(=O)Nc2nnc(C(C)(C)C)s2)c1 | 1% | -6% | -3% | 13µM* | 2% | 11%
CC1=NN(c2ccccc2)C(=O)C1/C=C1/NC(=S)NC1=O (configuration not stated) | 1% | . | . | 17µM* | -1% | 10%
CCOc1cc(/C=N/NC(=O)CSc2nnc(C)s2)ccc1OCc1ccccc1Cl | 0% | 8% | 1% | 1% | 0% | 2%
Cc1ccc(C2=NNC(C(O)C(O)C(O)C(C)O)S2)cc1 (configuration not stated) | 27% | -3% | -1% | 24µM* | ? | 17%
O=C(c1ccc2c(c1)N(Cc1ccccc1)C(=O)c1ccccc1S2(=O)=O)N1CCc2ccccc21 | . | -11% | . | -3% | . | .
Cc1occc1C(=O)N/N=C/C(Br)=C\c1ccccc1 | 2.5µM* | . | . | 2.1µM* | ? | 0.89µM*
CCOC(=O)C1CCCN(C(=O)c2nn(-c3ccc(C)cc3)c(=O)c3c2c2ccccc2n3C)C1 (configuration not stated) | . | 4% | . | -2% | . | .
CCCN(CCC)C(=O)c1cc(-c2ccc3c(c2)OCO3)nc2ccccc12 | -2% | -17% | 12% | ? | -15% | -1%
CC(NC(=O)c1ccc(N(C)C)cc1)c1ccc(F)cc1 (configuration not stated) | -4% | 6% | 0% | -11% | 0% | 2%
CC(CNC(=O)c1csc2c1CCCCC2)c1ccccc1 (configuration not stated) | . | 11µM* | . | 15µM* | . | .
CCOC(=O)c1c(C)[nH]c(C2=NNC(=Nc3ccc(OCC)cc3)SC2)c1C | 1% | -33% | -1% | ? | -5% | -7%
O[C@@H]1COC(Nc2ccc(N=Nc3ccccc3)cc2)C[C@@H]1O (some centres not stated) | ? | . | . | 0.34µM* | ? | 3.2µM*
COC(=O)c1ccc(COC(=O)c2ccccc2OC)cc1 | 12% | 10% | -2% | 19µM* | 1% | 25%
CN1CCN(c2ccc(NC(=O)c3cccc(OCc4ccccc4)c3)cc2)CC1 | 19% | -14% | -1% | 7.6µM* | 30% | 20%
Cc1cc(NC(=O)CCC(=O)NNC(=O)c2ccc(C(C)(C)C)cc2)no1 | 4% | 5% | -10% | 2.4µM* | 8% | 11%
O=C(Nc1nccc(-c2cccs2)n1)c1ccccc1Cl | 6% | -2% | -2% | -17% | 5% | 18%
COc1ccc(NC(=O)CSc2nnc(NC(=O)NC3CCCCC3)s2)cc1OC | . | . | . | 2.4µM* | . | .
CN1CCS/C1=C/C=C1\SC(=S)N(CC(=O)O)C1=O | 0% | . | -10% | 15µM* | -1% | -2%
CCOC(=O)c1c(C)[nH]c(C=Nc2ccc(OC)cc2)c1O | 4µM* | 11µM* | -2% | 21µM* | ? | 2.2µM*
c1ccc2sc(SCN(C3CCCCC3)C3CCCCC3)nc2c1 | . | -6%[9.22 µM] | -1%[7.66 µM] | . | . | .
O=C(CCS(=O)(=O)c1ccccc1)N1CCN(c2ccccc2F)CC1 | 1.8µM* | . | . | 11µM* | 8.2µM* | 1.3µM*
Cc1cccc(-c2nc(SCC(=O)NCC3CCCO3)c3c(=O)n(C)c(=O)n(C)c3n2)c1 (configuration not stated) | . | . | . | 0% | . | .
CCOc1ccc(CNC(=O)C2CCN(c3nnc(-n4c(C)ccc4C)s3)CC2)cc1 | . | -10% | . | -11% | . | .
COc1cccc(Cn2c(CNS(=O)(=O)c3ccc(C(C)(C)C)cc3)nc3cccnc32)c1 | . | . | . | -12% | . | .
CCC(O)c1cc2c(cc1NC(=O)c1cccc(Br)c1)OCCO2 (configuration not stated) | . | -11% | . | -17% | . | .
CC(C)(C)c1ccc(C(=O)c2c[nH]c(C(=O)NCCCn3ccnc3)c2)cc1 | 24% | -50% | 1% | 19µM* | 1% | 5%

Source: PubChem BioAssay (National Center for Advancing Translational Sciences (NCATS))
